# Source: PubChem BioAssay (several laboratories)
# An excerpt weighted towards active compounds, which were near 5.2% of everything screened.
# PfM18AAP inh: PfM18AAP enzyme inhibition | recombinant PfM18AAP, H-Glu-NHMec fluorogenic cleavage | inhibition, % at 7.35 µM | hit rate 1.2% among 290,000;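 active means inhibition above the campaign mean inhibition over all tested compounds plus 3 SD, cut at about 28% in these data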;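 further: 0% = plate median of test compound wells and 100% = 2 mM ZnCl2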
# CR mimetic SO: caloric restriction mimetics inhibiting age-related superoxide in yeast | S. cerevisiae aged cells, superoxide DHE fluorescence; stronger effect = lower value | superoxide response (% of plate mean), % at 10 µM | hit rate 0.18% among 330,000;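 active means superoxide response under a set limit, about three screen SD below normal, cut at about 65% in these data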;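 further: yeast aged for seven days with compound at 30 °C before DHE staining; 100% = average MFI of all compound-treated wells on the plate with controls excluded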
# NRP1-CendR mod: NRP-1/CendR interaction modulation | O14786 | FAM-RPARPAR peptide binding to NRP-1, fluorescence polarization | inhibition, % at 25 µM | hit rate 0.85% among 360,000 | AID 602438;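 active means inhibition or corrected inhibition above about 18%, plus a signal ratio from 0.5 to 1.5, limit read from the data, passing the limit was not always enough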
# APOBEC3G inh: APOBEC3G (human) deaminase inhibition | recombinant A3G, ssDNA deamination FAM/TAMRA fluorescence | inhibition, % at 20 µM | hit rate 0.28% among 330,000;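 active means inhibition of at least 40% at 20 µM, with no more than 30% in the related APOBEC3A deaminase screen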;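 further: plate controls were DMSO wells with A3G for no effect and wells lacking A3G enzyme for full effect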
# Target sequence (Q9HC16 whole entry, looked up): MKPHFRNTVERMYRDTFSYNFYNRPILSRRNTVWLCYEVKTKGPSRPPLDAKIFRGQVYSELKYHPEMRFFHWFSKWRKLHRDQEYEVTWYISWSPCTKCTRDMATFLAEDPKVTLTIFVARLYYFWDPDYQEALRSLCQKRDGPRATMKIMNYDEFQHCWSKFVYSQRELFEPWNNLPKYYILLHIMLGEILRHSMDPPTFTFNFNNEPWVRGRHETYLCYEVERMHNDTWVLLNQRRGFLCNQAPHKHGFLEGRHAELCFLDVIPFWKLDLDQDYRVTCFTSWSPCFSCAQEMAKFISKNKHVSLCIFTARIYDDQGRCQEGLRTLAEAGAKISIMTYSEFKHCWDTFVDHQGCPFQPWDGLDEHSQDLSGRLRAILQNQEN
# ALR H2O2 inh: inhibitors of human sulfhydryl oxidase ALR; P55789; inhibition, % (test concentration not listed); hit rate 3.8% among 290,000; purified ALR, DTT oxidation, H2O2 HRP-luminol luminescence; AID 485317;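 active means mean replicate inhibition above about 79%, with every replicate also reaching it, limit read from the data; inconclusive means only one of the two criteria met; inactive means mean below limit and not every replicate reaching it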
# Target sequence (P55789 whole entry, looked up): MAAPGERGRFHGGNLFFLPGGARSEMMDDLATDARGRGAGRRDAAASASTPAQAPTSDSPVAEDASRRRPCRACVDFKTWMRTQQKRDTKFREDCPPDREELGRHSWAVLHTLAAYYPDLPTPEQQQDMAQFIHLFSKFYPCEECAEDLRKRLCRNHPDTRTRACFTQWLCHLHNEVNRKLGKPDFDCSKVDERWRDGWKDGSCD
# A3A deaminase: inhibitors of human APOBEC3A DNA deaminase | inhibition, % at 20 µM | hit rate 0.41% among 330,000 | recombinant A3A, FAM/TAMRA ssDNA deamination fluorescence | P31941 | AID 493011;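 active means at least 40% inhibition at 20 µM here, with at most 30% in a related deaminase screen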;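 further: plate controls were A3A with DMSO for no effect and wells lacking A3A enzyme for full effect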
# * hit, by the source's call; ? = inconclusive; . = no result shown.
SMILES,PfM18AAP inh,CR mimetic SO,NRP1-CendR mod,APOBEC3G inh,ALR H2O2 inh,A3A deaminase
N#Cc1cc(-c2ccccc2)oc1/N=C/c1ccccc1O,15.9,97.1,-9.8,0.6,97.3*,2.3
CC1(c2ccc3noc(-c4ccccc4)c3c2)OCCO1,5.7,105.6,-3.7,0.1,-8.7,-0.7
O=C1NN(c2ccc(Cl)c(Cl)c2)C(=O)/C1=C/c1cccc(OC(=O)c2cccs2)c1,-18.4,91.2,.,0.6,-6.6,1.9
COc1ccc2nc(NC(=O)c3cccc(S(=O)(=O)N4CCOCC4)c3)sc2c1,-10.7,98.7,0.9,-5.8,-5.5,-6.2
COc1ccc(-c2csc(NCCc3nc4cc(C(=O)NCCCO)ccc4n3Cc3ccc(C)cc3)n2)cc1,.,109.9,27.0*,-6.4,.,0.1
CCCc1c(C(=O)NNc2ccccc2OC)cnn1-c1ccccc1,17.0,110.7,-4.1,-4.6,88.0*,1.4
O=C(O)c1ccccc1-c1nc(-c2ccccc2)c(-c2ccccc2)[nH]1,-4.6,90.5,-10.3,-1.4,25.7,-0.5
CC1(C)CC(=O)C(C=Nc2ccc(N)cc2)=C(O)C1,11.9,84.3,-0.9,-12.4,68.1,-0.6
COc1cc(C2C(C#N)=C(N)Oc3n[nH]c(-c4cccs4)c32)cc(OC)c1O (stereo not given),28.3*,84.4,-14.0,3.4,89.4*,5.2
Cc1cccc(NCCNc2cccc(C)c2)c1,-7.2,99.0,7.2,-3.8,98.7*,-1.4
CCOc1ccc(-n2nc3c(SCCN4CCCC4)nnc(C)c3c2C)cc1,-2.6,103.5,-14.0,-7.6,1.5,-2.5
CCOC(=O)c1sc2nc(NC(=O)C3CC3)sc2c1C,-0.8,116.0,-2.0,-6.9,.,-5.2
Cc1ccnc(NC(c2ccccc2O)c2oc(CO)cc(=O)c2O)c1 (stereo not given),17.1,173.2,-13.6,5.1,98.0*,-3.0
COc1cc(N(C)C)c([N+](=O)[O-])cc1C(=O)N1CCN(Cc2ccccc2)CC1,-5.7,88.2,-13.8,-1.4,-5.0,-0.9
Cc1cc(=O)oc2cc(OC(C)C(=O)NCCCn3ccnc3)ccc12 (stereo not given),5.0,120.2,-4.2,-6.0,-1.7,-3.5
O=C(CSc1nnc2n1CCCN2)c1ccc([N+](=O)[O-])cc1,5.9,102.7,2.5,-9.1,97.4*,-5.1
CC(C)CCN(C)C1CCN(S(=O)(=O)c2ccc(F)cc2)CC1,3.0,101.3,-1.2,-10.0,-0.5,-2.4
Cc1c(Cl)cccc1Nc1ccccc1C(=O)O,-12.6,94.1,-12.2,-7.1,97.9*,-3.8
Cc1ccccc1C(=O)NC(NCC1CCCO1)C(Cl)(Cl)Cl (stereo not given),-5.1,95.9,-4.7,-4.1,-22.1,-1.1
Cc1[nH]n(-c2cccc(Cl)c2)c(=O)c1-c1ccccc1,12.0,97.5,9.0,0.4,84.3*,-1.3
CC(C)CC(=O)c1c[nH]c(C(=O)NCc2ccc(F)cc2)c1,-6.6,82.2,8.0,-4.1,-15.6,0.0
CCN(CC)CCn1c2c(c(SCC(=O)Nc3ccc(C)c(F)c3)nc1=O)CCCC2,.,97.2,8.1,-2.4,97.0*,-1.5
O=C(CNc1ccccc1)N/N=C/c1cn(-c2ccccc2)nc1-c1ccccc1,-0.2,95.0,-15.3,-7.0,-7.0,-3.0
CN(CC(=O)Nc1ccncc1)S(=O)(=O)c1ccccc1,-5.7,104.3,-6.6,-4.6,-13.4,-1.7
CCn1ncc(C2=NOC(C(=O)NCc3ccccc3)C2)c1C (stereo not given),-6.6,85.0,4.8,-11.5,-31.3,3.5
SMILES,PfM18AAP inh,CR mimetic SO,NRP1-CendR mod,APOBEC3G inh,ALR H2O2 inh,A3A deaminase
NC(=O)c1ccc(N=Nc2c(O)c3ccccc3[nH]c2=O)cc1,1.8,103.0,.,-9.8,-6.3,0.0
CCCc1nc(SC2CCCC2)c2c(=O)n(C)c(=O)n(C)c2n1,.,133.1,1.9,14.7,98.2*,-3.4
Cc1ccc(CNC(=O)CN(c2ccc(C(C)C)cc2)S(=O)(=O)c2c(C)noc2C)cc1,-1.4,87.8,7.7,-7.5,5.5,-4.3
CCn1c(SCC(=O)Nc2ccc(C)cc2)nc(O)cc1=O,-1.5,100.0,2.4,-2.9,98.9*,-0.4
Nc1ccc2c(c1)-c1ccccc1S(=O)(=O)N2,18.7,101.5,-0.9,1.6,99.8*,2.6
Cc1cccc(Nc2c(-c3ccc(N4CCOCC4)cc3)nc3ncccn23)c1,-0.9,111.2,-12.1,-10.2,94.8*,-1.9
Cc1ccn2c(NC3CCCCC3)c(C)nc2c1,2.6,96.5,9.6,-10.7,95.2*,-2.9
COc1cc(/C=N/NC(=O)CCNC(=O)c2ccccc2Cl)ccc1O,-10.9,103.7,3.3,-9.8,98.8*,-0.7
CCOC(=O)c1ccc2[nH]c(C)c(C)c2c1,-1.8,102.4,45.5*,-0.4,97.6*,-10.9
C#CCOCCOCCOCCNc1nc(N2CCN(C(=O)Cn3cc(CCCN=C(N)N)nn3)CC2)nc(N2CCN(C(=O)Cn3cc(CC(C)O)nn3)CC2)n1 (stereo not given),.,.,25.1*,.,.,.
CC(/C=N/NC(=S)Nc1cccc(S(=O)(=O)N(C)C)c1)c1ccccc1 (stereo not given),32.8*,116.0,5.3,2.3,-0.6,1.9
Cc1ccc(-c2nn(-c3ccccc3)cc2C(=O)Nc2ccc(C)c(S(=O)(=O)N3CCOCC3)c2)cc1,-8.8,90.8,-13.0,-8.7,-11.4,-2.1
CC(C)CN(C(=O)c1cc(Cl)nc2ccccc12)c1c(N)n(Cc2ccccc2)c(=O)[nH]c1=O,.,88.9,-2.2,4.8,-8.5,9.1
CCO[C@@H]1c2c(ccc3ccc(=O)oc23)OC(C)(C)[C@@H]1O,.,102.4,31.5*,-8.5,-0.5,-0.7
O=c1c2cc(Br)ccc2[nH]c(=S)n1Cc1ccccn1,-8.7,99.3,3.8,-7.7,93.0*,-7.5
Cc1ccc(-c2nnc(SCC(=O)N/N=C/c3ccc(C)s3)n2-c2ccccc2)cc1,4.0,104.9,-21.8,-3.2,-11.9,-0.9
CC(C)N(Cc1nccn1C)C(=O)c1cc(COc2ccc(-n3cncn3)cc2)on1,1.0,109.1,1.9,4.1,.,-2.3
Nc1ccc2nc(SCc3ccccc3F)sc2c1,3.2,87.4,-2.5,-7.5,99.2*,-2.4
O=C(CSc1ncnc2nc[nH]c12)c1ccc([N+](=O)[O-])cc1,-6.8,102.4,9.2,-4.1,92.6*,-2.5
Cc1noc(C)c1CSc1nc2ccccc2n1CCc1ccccc1,1.7,106.6,-5.7,-0.5,95.1*,1.0
Cc1cc(N2CCOCC2)nc2ccc(NC(=S)NCc3ccc4c(c3)OCO4)cc12,-3.7,88.2,9.5,-6.0,98.8*,-4.3
COc1ccc(NC2C=CS(=O)(=O)C2)c(OC)c1 (stereo not given),6.5,83.8,14.8,-2.4,84.9*,1.3
O=C(O)CCC(=O)Nc1ccc2c(c1)Cc1cc(NC(=O)CCC(=O)O)ccc1-2,13.3,93.6,1.1,-7.3,99.4*,-1.6
COc1cccc(NC(=O)C2C3C=CC(O3)C2C(=O)NCc2cccnc2)c1 (stereo not given),-6.6,96.0,-8.9,-4.4,98.0*,-1.4
O=C(N/N=C/c1ccncc1)c1ccc2c(c1)OCO2,3.4,101.5,-14.2,-2.7,-6.6,0.2
COc1ccccc1NC(=O)C1=C(C)NC(=O)NC1c1ccccc1F (stereo not given),-8.1,103.8,19.8*,-0.2,-51.1,0.6
